{"source": "PubChem BioAssay (NCATS)", "note": "Records with an inconclusive call do not appear. The source made the active and inactive calls. Calls come from the whole dose curve; as a rule, active = well fitted curve in the direction sought with a large enough effect; inconclusive = small, poorly fitted or top-dose-only effect, or another doubt; inactive = no such curve, though single readings can be large or run the other way. % is set by controls: 0 for no effect and ±100 for the full control effect."}
{"assay": "qHTS Assay for Identifying Gametocytocidal Compounds (AID 743244);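 note: actives lower the fluorescent signal which means gametocytes are killed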", "settings": "P. falciparum 3D7 stage III-V gametocytes, alamarBlue, 72 h; max response: active compounds read low", "how_it_was_run": "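Stage III-V P. falciparum 3D7 gametocytes, 20,000 per well, were exposed to compounds for 72 h at 37C, 5% CO2. AlamarBlue was then added for 24 h and viability was read as fluorescence at Ex 525/Em 598 nm.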"}
{"smiles": "CO[C@H]1C[C@H](O[C@H]2[C@H](C)[C@@H](O[C@@H]3O[C@H](C)C[C@H](N(C)C)[C@H]3O)[C@@H](C)C[C@]3(CO3)C(=O)[C@H](C)[C@@H](O)[C@@H](C)[C@@H](C)OC(=O)[C@@H]2C)O[C@@H](C)[C@@H]1O", "max response": "-2.69% (inactive)"}
{"smiles": "C=CC(=O)O", "max response": "-1.82% (inactive)"}
{"smiles": "O=P(O)(O)OP(=O)(O)OP(=O)(O)O", "max response": "1.26% (inactive)"}
{"smiles": "O=C(O)CCCC/C=C(\\c1ccccc1)c1cccnc1", "max response": "0.181% (inactive)"}
{"smiles": "CCCCCCCCCCCC(=O)OC[C@@H](O)C1OC[C@H](O)[C@H]1O", "note": "(stereo not given in full)", "max response": "-8.97% (inactive)"}
{"smiles": "C[C@@H](O)[C@H]1C(=O)N2C(C(=O)[O-])=C(SC3Cn4cnc[n+]4C3)[C@H](C)[C@H]12", "note": "(stereo not given in full)", "max response": "-4.53% (inactive)"}
{"smiles": "C[C@@H]1O[C@@H]1P(=O)(O)O", "max response": "-12.6% (inactive)"}
{"smiles": "O=C(NCCNCC(O)COc1ccc(O)cc1)N1CCOCC1", "note": "(stereo not given)", "max response": "-13.8% (inactive)"}
{"smiles": "COc1ccc(/C=C/C(=O)OCCC(C)C)cc1", "max response": "3.66% (inactive)"}
{"smiles": "Nc1nc(NC2CC2)c2ncn([C@@H]3C=C[C@@H](CO)C3)c2n1", "max response": "15.8% (inactive)"}
{"smiles": "O=[N+]([O-])c1c(Cl)cccc1-c1c[nH]cc1Cl", "max response": "0.263% (inactive)"}
{"smiles": "CN1C(=O)OC(C)(C)C1=O", "max response": "8.47% (inactive)"}
{"smiles": "CO/N=C(\\C(=O)N[C@@H]1C(=O)N2C(C(=O)O)=C(CSc3nc(C)c(CC(=O)O)s3)CS[C@H]12)c1csc(N)n1", "max response": "4.68% (inactive)"}
{"smiles": "CCN(CC)CCOc1ccccc1OC", "max response": "-0.561% (inactive)"}
{"smiles": "CO[C@@]1(NC(=O)C2SC(=C(C(N)=O)C(=O)O)S2)C(=O)N2C(C(=O)O)=C(CSc3nnnn3C)CS[C@@H]21", "note": "(stereo not given in full)", "max response": "10.6% (inactive)"}
